Hit rate of the full screen: of about 5,500 compounds, about 2,000 (36%) were called active. Not shown: some 18% with an inconclusive outcome. Rule as the data show it: active = normalized growth mostly below about 0.91 (no sharp cut-off); inconclusive = no clear call, values can overlap the other calls; inactive = mostly above about 0.92. Some of the results follow.
Test: chemical genetic growth profiling, strain panel (AID 1159580);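 also: tested at 20 µM; growth read once vehicle control cultures reached saturation at 30 °C; 1 = growth at the plate median or of vehicle wells; lower values mean less growth of the strain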
Settings: S. cerevisiae deletion strains, growth OD

Measured: normalized growth

CCN(CC)C(=O)c1ccc(O)c(OC)c1
inactive: locus YAL013W, strain DEP1, stronger effect = lower value 1.01 | locus YAL040C, strain CLN3, stronger effect = lower value 1.05 | locus YCL061C, strain MRC1 (second series), stronger effect = lower value 1 | locus YDR363W, strain ESC2, stronger effect = lower value 1.01 | locus YER002W, strain NOP16, stronger effect = lower value 1.03 | locus YHR030C, strain SLT2, stronger effect = lower value 0.964 | locus YHR079C, strain IRE1, stronger effect = lower value 0.997 | locus YJL095W, strain BCK1, stronger effect = lower value 1 | locus YJR066W, strain TOR1, stronger effect = lower value 0.957 | locus YLR113W, strain HOG1, stronger effect = lower value 0.99 | locus YNL175C, strain NOP13, stronger effect = lower value 1.01 | locus YNL183C, strain NPR1, stronger effect = lower value 0.938 | locus YNL197C, strain WHI3, stronger effect = lower value 0.999 | locus YNL224C, strain SQS1, stronger effect = lower value 1.01 | locus YNL322C, strain KRE1, stronger effect = lower value 1.03 | locus YOR083W, strain WHI5 (second series), stronger effect = lower value 1.01 | locus YOR231W, strain MKK1, stronger effect = lower value 0.985 | locus YPL256C, strain CLN2, stronger effect = lower value 0.975

Source: PubChem BioAssay AID1159580 (chemical genetic matrix, 2015)
